Source: PubChem BioAssay (National Center for Advancing Translational Sciences (NCATS))
HT1080-NT tox: kills 2HG-producing HT-1080-NT fibrosarcoma cells. HT-1080-NT fibrosarcoma viability, CellTiter-Glo ATP luminescence, 48 h. Potency, µM (titrated, usually from 46.1 µM), for the others: top-dose activity, negative = less viability, hits mostly cytotoxic. hit rate 1.6% among 360,000;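 also: NT is the 2HG producing partner of a matched IDH1 knockdown line; potency is read from the fitted curve at half-maximal effect; 0% = DMSO-treated cells and -100% = media-only wells without cells; nearly all actives have a fitted effect of over 55% in size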
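Read-out is CellTiter-Glo luminescence after 10 minutes at room temperature, following 48 hours' compound treatment of HT-1080-NT cells (750 cells/well, RPMI, 5% FBS, 37 degrees C).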
TDP1 cell CPT: DT40-hTDP1 cell growth loss with CPT; AID 686979; hit rate 12% among 420,000; Potency, µM (titrated, usually from 46.2 µM), without a hit: top-dose activity change, negative = growth inhibition, most hits filed as inhibitors; chicken DT40 Tdp1-/-;hTDP1 cells + 20 nM CPT, ATP luminescence, 48 h; also: potency is read from the fitted curve at half-maximal effect; nearly all actives have a fitted effect of over 55% in size
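Cell growth measured by CellTiter-Glo luminescence after a minimum 48 h, 37 C compound exposure with 20 nM CPT in Tdp1-knockout DT40 cells stably expressing hTDP1, seeded 400/well; qHTS titration format.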
DT40 TDP1 no CPT: qHTS for Inhibitors of human tyrosyl-DNA phosphodiesterase 1 (TDP1): qHTS in cells in absence of CPT; DT40 Tdp1-/- hTDP1 cells, no CPT, ATP luminescence, 48 h; Potency, µM (highest dose often 46.2 µM), for inactives: at the top dose activity change, negative = growth inhibition, actives largely listed as inhibitors; hit rate 15% among 420,000; also: potency is read from the fitted curve at half-maximal effect; nearly all actives have a fitted effect of over 55% in size
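DT40 Tdp1-/-;hTDP1 cells, no CPT (DMSO vehicle only), 400 cells/well; compounds pin-transferred; ≥48 hr, 37 °C; CellTiter-Glo 30 min RT dark, luminescence read.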
IL1B secr inh: inhibitors of inflammasome signaling (IL-1 beta secretion). THP-1 LPS/ATP IL-1B secretion, AlphaLISA, 16 h; stronger effect = lower value. AID 743279. hit rate 4.7% among 360,000. activity change, % at 57.5 µM; in the data active = activity change below about -50%; inconclusive = mostly about -30% to -49%
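Secreted IL-1B measured by AlphaLISA bead assay after 16 h compound exposure of THP-1 cells; compounds (final up to 57.5 uM) added 1 h before LPS (250 ng/mL) and ATP (1.25 mM) stimulation; lower signal means less secretion.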
HT1080 IDH1KD tx: HT-1080 IDH1 knockdown cell toxicity (counter line) | Potency, µM (highest dose often 46.1 µM), inactives show at the top dose activity, negative = toxicity, actives largely listed as cytotoxic | HT-1080 IDH1 knockdown viability, ATP luminescence, 48 h | hit rate 2% among 360,000;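 also: potency is read from the fitted curve at half-maximal effect; 0% = DMSO wells and -100% = cell-free medium wells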
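Viability of IDH1-knockdown HT-1080 fibrosarcoma cells was assessed by CellTiter-Glo after 48 h at 37 °C with titrated compound; concentration-effect curves were classified by fit quality and response size.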
Starred values were filed as active, the others as inactive; u = inconclusive; x = no result given; [ ] = another dose, or the depositor's remark. Most compounds without a hit are left out; they make up all but 19% or so of the library. Unless noted, calls follow the shape of the dose curve; as a rule, active = well fitted curve in the direction sought with a large enough effect; inconclusive = small, poorly fitted or top-dose-only effect, or another doubt; inactive = no such curve, though single readings can be large; an effect the other way counts as inactive or inconclusive. Unless noted, % is scaled to controls: 0 for no effect and ±100 for the full control effect.

SMILES	HT1080-NT tox	TDP1 cell CPT	DT40 TDP1 no CPT	IL1B secr inh	HT1080 IDH1KD tx
O=C(Cc1coc2cc3c(cc12)CCC3)NCC1(N2CCCCC2)CCCCC1	u	u	u	-82.3*	u
O=C(N/N=C/c1ccc2c(c1)OCO2)C1COc2ccccc2O1 (stereo not drawn)	u	u	23.1µM*	10.7	u
Cc1cc2oc(C(=O)Nc3ccc(S(=O)(=O)N4CCC(C)CC4)cc3)cc(=O)c2cc1C	x	-3.4%	-7.9%	x	x
COC(=O)c1cc(C)ccc1OCc1ccc([N+](=O)[O-])cc1	0.6%	7.0%	-1.9%	-11.8	-2.3%
CCCNc1nc2c(c(=O)n(C)c(=O)n2C)n1CCCc1ccccc1	3.7%	13µM*	18.4µM*	2.4	-1.2%
Fc1ccc(-c2noc3ncnc(NCC4CCN(Cc5ccc(Cl)cc5)CC4)c23)cc1	x	u	13µM*	x	x
O=C1NC[C@H](Cc2ccccc2)N(C[C@H]2CCCN2C[C@H](Cc2ccccc2)N2C[C@H](Cc3ccccc3)N(CCc3ccccc3)C(=O)C2=O)C1=O	u	u	16.4µM*	-77.4*	u
CCOC(=O)c1c(NC2=NS(=O)(=O)c3ccccc32)sc2c1CCC(C)C2 (stereo not drawn)	15.0%	u	u	2.0	16.8%
CCc1nn(CC(=O)NCCCN2CCN(C)CC2)c(=O)c2cc3sccc3n12	7.6%	-11.3%	16.9%	-11.2	6.3%
Cc1ccc(S(=O)(=O)N2CCN(C(=O)Cc3c(F)cccc3Cl)CC2)cc1	-1.1%	-7.5%	-23.7%	4.0	0.3%
CCOc1ccc(CN(C)C(=O)CN2C(=O)NC(c3ccccc3)(c3ccccc3)C2=O)cc1	u	u	u	-58.9*	u
Cc1cccc(NC(=O)CNC(=O)COc2cc(F)ccc2[N+](=O)[O-])c1C	4.1%	u	u	3.6	6.1%
O=C(NC(=O)c1ccccc1)Nc1cccc(S(=O)(=O)N2CCCCC2)c1	5.6%	1.3%	-3.5%	19.3	3.6%
CCOC(=O)c1c(C)oc2nc(C)nc(N3CCN(c4cccc(C(F)(F)F)c4)CC3)c12	x	9.2µM*	5.17µM*	x	x
Cc1cccc(C)c1NC(=O)c1csc2c1CCCC2	x	3.66µM*	5.17µM*	x	x
COc1ccc(-c2csc(NC(=O)C3COc4ccccc4O3)n2)cc1OC (stereo not drawn)	-15.1%	16.4µM*	13µM*	u	-7.0%
CCOc1ccccc1NC(=O)C1CCC(CNS(=O)(=O)c2ccc3c(c2)CCCC(=O)N3)CC1 (stereo not drawn)	x	u	23.1µM*	x	x
COc1ccc(S(=O)(=O)N2CCN(C(=O)c3cc(-c4ccc(C)cc4)n[nH]3)CC2)cc1	-10.8%	25.9µM*	u	-83.2*	-3.9%
CCC(C)Nc1nc(Cl)nc(N(C#N)CN2C(=O)c3ccccc3S2(=O)=O)n1 (stereo not drawn)	-19.6%	14.6µM*	u	-65.7*	-23.3%
O=C(Nc1cccc(C(F)(F)F)c1)c1cccnc1	10.6%	-24.2%	-15.4%	-3.1	26.8%
COc1ccc(NC(=O)Cn2ccn(-c3ccc(F)c(F)c3)c(=O)c2=O)cc1Cl	x	-3.2%	-14.4%	x	x
CCOc1cc(C2CC(=O)c3c(ccc4ccccc34)N2)ccc1O (stereo not drawn)	-21.9%	-27.8%	-29.0%	5.5	-20.3%
Cc1cccc(C)c1NC(=O)Cn1c(=O)c2cccn2c2ccccc21	-4.8%	u	-8.8%	-2.7	1.3%
Cc1ccc(C)c(Cn2c(=O)n(C(C)C)c(=O)c3oc4ccccc4c32)c1	x	9.3%	-1.8%	x	x
CCN1CCN(S(=O)(=O)c2ccc(Cl)c(C(=O)Nc3nnc(CC(C)C)s3)c2)CC1	-14.0%	23.1µM*	u	0.0	-7.2%
COc1cccc(C(C(=O)NCC2CCCO2)N(C(=O)Cn2nnc3ccccc32)c2ccc(NC(C)=O)cc2)c1 (stereo not drawn)	5.9%	1.1%	5.0%	-62.6*	7.5%
O=C(/C=C/c1ccc(O)cc1)c1ccccc1	-4.2%	-24.7%	u	u	-5.0%
